{"source": "PubChem BioAssay (NCI)", "note": "The panel holds about 83,000 compounds, 20% with a hit somewhere; the sample as a whole holds those more often.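 Plates (96-well) were seeded with cells, treated with compound at one concentration, and incubated for 48 hours before percent growth was determined.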 Calls of active or inactive are those of the source."}
{"tested_on": "MDA-MB-435 melanoma", "test": "NCI-60 one-dose screen, 48 h (100 = growth as untreated, 0 = no growth, -100 = all killed)", "conditions": "10 µM unless noted", "protocol": "Growth inhibition of the MDA-MB-435 human Melanoma tumor cell line is measured as a screen for anti-cancer activity. Cells are grown in 96 well plates and exposed to the test compound for 48 hours. Compounds are tested at a single concentration, which is 10^-5 M for most compounds. The reported endpoint is percent growth (GI% or GIPRCNT), where numbers from 0 - 100% represent growth inhibition, and numbers from -100% - 0 represent cell death. For example, a value of 40 represents 60% growth inhibition. A value of 0 means no net growth occurred over the course of the experiment. A value of -40 indicates 40% of cells at the beginning of the experiment died by the end of the experiment. A value of -100 means all cells are dead at the end of the experiment.\nNCI-60 Human Tumor Cell Lines Screen was performed using the standard one-dose NCI protocol, which is described in more detail at https://dtp.cancer.gov/discovery_development/nci-60/default.htm.\nCompounds with GIPRCNT values below 10 were considered active. Activity score was based on GIPRCNT using the following formula: […]\nScore is 0 for GIPRCNT values of 100 or above, 50 for GIPRCNT values of 0, and 100 for GIPRCNT values of -100."}
{"smiles": "CCOC(=O)C(CCC#N)(CCC#N)C(=O)OCC", "growth": "101% (inactive)"}
{"smiles": "Clc1ccc(C(SCc2ccccc2)SCc2ccccc2)cc1", "growth": "97.9% (inactive)"}
{"smiles": "NNc1ncnc2nc[nH]c12", "growth": "51.3% (inactive)"}
{"smiles": "Cc1ccc(NC(=S)N2CCOCC2)cc1C", "growth": "83.2% (inactive)"}
{"smiles": "CCCCn1cnc2c(=O)[nH]cnc21", "growth": "100% (inactive)"}
{"smiles": "CCOC(OCC)C(=O)c1ccccc1", "growth": "109% (inactive)"}
{"smiles": "CC(C)N(C(=O)c1ccccc1)C(C)C", "growth": "107% (inactive)"}
{"smiles": "CC1CCC(C)(C)c2ccccc21", "note": "(stereo not given)", "growth": "105% (inactive)"}
{"smiles": "CC(=O)O[C@H]1CC[C@]2(C)C3=C(C(=O)C[C@H]2C1(C)C)[C@]1(C)CC[C@H]([C@H](C)CCC(=O)O)[C@@]1(C)CC3=O", "growth": "98.7% (inactive)"}
{"smiles": "O=C1NCC2CCCC1C2", "note": "(stereo not given)", "growth": "112% (inactive)"}
{"smiles": "CN(C)c1ccc2c(N(C)C)cc(N(C)C)nc2c1", "growth": "80.2% (inactive)"}
{"smiles": "O=C(O)CCCCCNC(=O)OCc1ccccc1", "growth": "99.8% (inactive)"}
{"smiles": "O=C(c1ccccc1O)N1CCCC1", "growth": "103% (inactive)"}
{"smiles": "CN(C)c1ccc2nc3ccc(=[N+](C)C)cc-3oc2c1", "growth": "55.1% (inactive)"}
{"smiles": "COc1cc(OC)c2cc(C(=O)c3ccc(C#N)cc3)c(=O)oc2c1", "growth": "94.6% (inactive)"}
{"smiles": "Clc1ncnc2nc[nH]c12", "growth": "106% (inactive)"}
{"smiles": "O=S(=O)(O)C(C(I)I)S(=O)(=O)O", "growth": "104% (inactive)"}
{"smiles": "NNc1ncnc2c1ncn2C1OC(CO)C(O)C1O", "note": "(stereo not given)", "growth": "56.4% (inactive)"}
{"smiles": "C/C(=N\\O)c1ccccn1", "growth": "94.3% (inactive)"}
{"smiles": "Nc1c(O)c(S(=O)(=O)O)c(O)c2c1C(=O)c1ccccc1C2=O", "growth": "21.3% (inactive)"}
{"smiles": "O=C(O)CSCC(=O)Nc1cc(C(F)(F)F)ccc1Cl", "growth": "111% (inactive)"}
{"smiles": "CCOP(=O)(NC(c1ccccc1)c1ccccc1)OCC", "growth": "110% (inactive)"}
{"smiles": "O=C(Nc1c(Cl)cc(Cl)cc1Cl)ON=C1CCCCC1", "growth": "107% (inactive)"}
{"smiles": "CCC12OC(COc3ccccc3)CN1CCN2c1ccccc1", "note": "(stereo not given)", "growth": "98.6% [100 µM] (inactive)"}
{"smiles": "CCC(C)C1CCC(O)CC1", "note": "(stereo not given)", "growth": "103% (inactive)"}
{"smiles": "CC1(C)CC(=O)C=C(N)C1", "growth": "99.2% (inactive)"}
{"smiles": "BrCc1cccc(C[P+](c2ccccc2)(c2ccccc2)c2ccccc2)c1", "growth": "18% (inactive)"}
{"smiles": "Cc1cc2c(C(C)C)c(O)c(O)c(C=Nc3ccccc3[N+](=O)[O-])c2c(O)c1-c1c(C)cc2c(C(C)C)c(O)c(O)c(C=Nc3ccccc3[N+](=O)[O-])c2c1O", "growth": "109% (inactive)"}
{"smiles": "CC1CN(CCO)CC(C)O1", "note": "(stereo not given)", "growth": "102% (inactive)"}
{"smiles": "CCCC(=O)c1cccs1", "growth": "104% (inactive)"}
{"smiles": "Cc1c(-c2ccc(C3CCCCC3)cc2)nc2ccc(F)cc2c1C(=O)O", "growth": "34.5% (inactive)"}
{"smiles": "COC1OC(COC(C)=O)C(OC(C)=O)C(OC(C)=O)C1OC(C)=O", "note": "(stereo not given)", "growth": "105% (inactive)"}
{"smiles": "COC(=O)c1ccc([N+](=O)[O-])c(C)c1", "growth": "101% (inactive)"}
{"smiles": "COc1ccc2c(Cl)cc(NC(=O)Nc3c(C)cccc3C)nc2c1", "growth": "83% (inactive)"}
{"smiles": "ON1CCCC1", "growth": "107% (inactive)"}
{"smiles": "CCCC(=O)CC(=O)c1ccccc1", "growth": "110% (inactive)"}
{"smiles": "NC(CO)(CO)c1ccccc1", "growth": "98.4% (inactive)"}
{"smiles": "CC(=O)c1cccc(NS(=O)(=O)c2ccc(C)cc2)c1", "growth": "-21.4% (active)"}
{"smiles": "Cn1/c(=N\\N=C\\c2ccccc2OCCO)sc2ccccc21", "growth": "107% (inactive)"}
{"smiles": "CN(C)c1ccc(O)c2c1CC1CC3C(N(C)C)C(=O)C(C(N)=O)=C(O)C3(O)C(=O)C1=C2O", "note": "(stereo not given)", "growth": "44.8% (inactive)"}
